Shown are actives, neighbours in structure and some others; about 12% of the full set was active somewhere.
BAZ2B block: qHTS Assay for Inhibitors of BAZ2B | Potency, µM (series often up to 114 µM), inactives show at the top dose activity change, negative = inhibition, most hits filed as inhibitors | AID 504333, 2011 | 4.4% of 360,000 active | Bromodomain adjacent to zinc finger domain protein 2B (Homo sapiens), Q9UIF8 | AlphaScreen BAZ2B-H3K14Ac peptide displacement; further: on the % scale 0 is the no-effect control and ±100 the full control effect; nearly all actives have a fitted effect of over 60% in size
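Inhibition is scored as reduced AlphaScreen emission. The BAZ2B/b-H3(5-23)K14Ac complex (50 nM each) in PBS pH 7.4, 0.01% Tween-20 meets compound (up to 110 uM) for 30 min at RT before bead addition.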
JMJD2A Tudor inh: qHTS Assay for Inhibitors of JMJD2A-Tudor Domain. AlphaScreen JMJD2A-Tudor / H3K4me3 peptide binding. Potency, µM (doses to about 114 µM), for the others: top-dose activity change, negative = inhibition, usual class: inhibitors. 4.4% of 390,000 active; further: on the % scale 0 is the no-effect control and ±100 the full control effect; nearly all actives have a fitted effect of over 50% in size
Target sequence (O75164 whole entry, looked up, the tested form may be a part): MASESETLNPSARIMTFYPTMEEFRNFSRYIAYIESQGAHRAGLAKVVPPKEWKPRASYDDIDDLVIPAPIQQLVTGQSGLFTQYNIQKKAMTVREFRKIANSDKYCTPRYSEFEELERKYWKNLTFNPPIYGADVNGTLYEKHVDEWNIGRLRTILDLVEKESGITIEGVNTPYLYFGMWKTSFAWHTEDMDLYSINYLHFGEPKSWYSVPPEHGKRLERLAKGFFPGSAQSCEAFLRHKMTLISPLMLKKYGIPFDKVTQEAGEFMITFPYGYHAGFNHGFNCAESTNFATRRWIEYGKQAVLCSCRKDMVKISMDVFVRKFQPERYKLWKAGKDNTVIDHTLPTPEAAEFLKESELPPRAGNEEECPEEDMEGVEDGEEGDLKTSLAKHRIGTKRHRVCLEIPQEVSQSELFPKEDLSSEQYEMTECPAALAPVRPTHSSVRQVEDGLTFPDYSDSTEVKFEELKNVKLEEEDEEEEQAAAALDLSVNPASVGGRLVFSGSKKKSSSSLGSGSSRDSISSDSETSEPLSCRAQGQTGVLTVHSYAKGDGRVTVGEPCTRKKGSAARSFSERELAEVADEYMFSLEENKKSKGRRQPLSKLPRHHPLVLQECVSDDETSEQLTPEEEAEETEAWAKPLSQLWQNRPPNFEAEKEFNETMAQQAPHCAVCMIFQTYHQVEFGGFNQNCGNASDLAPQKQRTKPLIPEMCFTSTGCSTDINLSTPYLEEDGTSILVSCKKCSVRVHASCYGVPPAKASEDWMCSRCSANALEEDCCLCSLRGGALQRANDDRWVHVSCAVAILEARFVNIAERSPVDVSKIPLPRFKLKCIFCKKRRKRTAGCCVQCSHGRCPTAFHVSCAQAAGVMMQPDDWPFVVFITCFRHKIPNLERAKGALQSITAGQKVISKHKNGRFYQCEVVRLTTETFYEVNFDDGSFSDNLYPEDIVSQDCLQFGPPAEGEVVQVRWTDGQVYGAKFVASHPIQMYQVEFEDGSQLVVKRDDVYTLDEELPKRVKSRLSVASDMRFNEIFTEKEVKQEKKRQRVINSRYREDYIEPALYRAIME
G9a block: qHTS Assay for Inhibitors of Histone Lysine Methyltransferase G9a. G9a H3K9 monomethylation, AlphaScreen, 2 h. 8.8% of 350,000 active. Potency, µM (highest dose often 102 µM), inactives show top-dose activity, negative = inhibition, actives largely listed as inhibitors; further: on the % scale 0 is the no-effect control and ±100 the full control effect; nearly all actives have a fitted effect of over 75% in size
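AlphaScreen read-out: biotin-H3K9 peptide (500 nM) methylation by 20 nM enzyme with 20 uM SAM, 2 h at room temperature after 15 min compound preincubation; anti-monomethyl H3K9 antibody plus donor/acceptor beads, 10 min dark.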
Sfp inh: qHTS Assay for Inhibitors of Bacillus subtilis Sfp phosphopantetheinyl transferase (PPTase); 4'-phosphopantetheinyl transferase ffp (Bacillus subtilis), Q9F4F7; Biochemical Sfp PPTase activity, qHTS; Potency, µM, for the others: largest response in the series, negative = inhibition, hits mostly inhibitors; 3.5% of 310,000 active; AID 1490, 2009;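 further: the enzyme is Sfp with the accession as filed and its product quenches rhodamine fluorescence; 0% = enzyme reaction without inhibitor and -100% = no enzyme wells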
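Fluorescence-quenching assay: 15 nM Sfp-PPTase preincubated 15 min at room temperature with compound, then 5 uM rhodamine-CoA and 12.5 uM BHQ-2-labelled YbbR peptide added. Fluorescence (ex 525/em 598 nm) read at start and after 30 min; difference gives rate.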
TDP1 inh: qHTS Assay for Inhibitors of Tyrosyl-DNA Phosphodiesterase (TDP1); AID 485290, 2010; Potency, µM (titrated, usually from 130 µM), without a hit: top-dose activity change, negative = inhibition, most hits filed as inhibitors; 0.28% of 350,000 active; Tyrosyl-DNA phosphodiesterase 1 (Homo sapiens), Q9NUW8; recombinant TDP1, AlphaScreen DNA substrate cleavage; further: on the % scale 0 is the no-effect control and ±100 the full control effect; nearly all actives have a fitted effect of over 40% in size
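E. coli-derived human Tdp1, 1 nM final. Cpd preinc 15 min RT; substrate 15 nM final, 5 min RT; AS bead mix 10 ug/ml final, 10 min RT. Signal loss = tyrosine-FITC cleavage. No-enzyme wells = max signal.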
HP1b chromo inh: HTS for Inhibitors of HP1-beta Chromodomain Interactions with Methylated Histone Tails | 0.56% of 390,000 active | Potency, µM (series often up to 114 µM), inactives show at the top dose activity change, negative = inhibition, most hits filed as inhibitors | AlphaScreen HP1-beta / biotin-H3K9me3 peptide binding; further: nearly all actives have a fitted effect of over 70% in size
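HP1-beta protein (50 nM final) preincubated 30 min at room temperature with biotinylated H3(1-18)K9me3 peptide (50 nM) in PBS pH 7.4, 0.01% Tween-20, then compound added for 30 min. AlphaScreen streptavidin donor/nickel chelate acceptor beads (10 ug/mL final), 30 min dark, luminescence read.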
* marks the source's active call; other numbers are inactive results; ? = inconclusive; nt = no result shown; ! = a repeat was not active; [ ] = another dose, or the depositor's remark. The call rests on the fitted dose curve; in most records, active means well fitted curve in the direction sought with a large enough effect; inconclusive means small, poorly fitted or top-dose-only effect, or another doubt; inactive means no such curve, though single readings can be large; an effect the other way counts as inactive or inconclusive. Potency means the concentration at half of the fitted maximal effect.

SMILES | BAZ2B block | JMJD2A Tudor inh | G9a block | Sfp inh | TDP1 inh | HP1b chromo inh
O=C(Cc1ccccc1)N1CCN(C2CCCC2)CC1 | ? | 32µM* | -31%[2.33 µM] | 89µM* | -2% | -34%
CC(O)CN(CCN(CC(C)O)CC(C)O)CC(C)O (stereo unspecified) | nt | nt | 8%[12.7 µM] | 79µM* | nt | nt
CCCOP(=O)(OCCC)C(Nc1ccc(C(C)C)cc1)c1ccc([N+](=O)[O-])cc1 (stereo unspecified) | 56µM* | ? | ? | -11% | 7% | -23%
CC(=O)N(C)CC#CCN1CCC(O)CC1 | nt | 32µM* | nt | nt | nt | 1%
O=[N+]([O-])c1ccc([As](=O)(O)O)cc1 | nt | nt | ? | 5% | nt | nt
CN1CCN(c2ccc(N)c(N3CCN(C)CC3)c2)CC1 | ? | -30% | ? | -13% | 10% | -8%
CCCCCCCCCc1ccc(O)cc1 | nt | nt | nt | 11% | 9%[56.1 µM] | nt
C/C=C(\C)C(=O)OC1C(C)=C2C(C1OC(=O)CCCCC)C(C)(OC(C)=O)CC(OC(=O)CCC)C1(O)C2OC(=O)C1(C)O (stereo unspecified) | 56µM* | nt | ? | 28% | nt | nt
CC/C(=N\Nc1cccc2ccccc12)c1c(O)[nH]c(=O)[nH]c1=O | ? | 79µM* | 1.6µM* | ? | 11% | -14%
CCc1ccc(-n2c(O)c(/C=N/NC(=O)c3ccncc3)c(=O)[nH]c2=O)cc1 | 56µM* | ? | 8% | 22% | 4% | 19%
CCCCN1C(=O)/C(=C/C=C/c2ccco2)C(=O)NC1=S | 35µM* | 22µM* | 7.9µM* | 28µM* | nt | 35µM*
C=C(C)C1CNC(C(=O)O)C1CC(=O)O (stereo unspecified) | nt | nt | nt | -29% | 8%[56.1 µM] | nt
CN1CCc2c(C#N)c(Cl)nc(Cl)c2C1 | -1% | -11% | 45µM* | 5% | -2% | 50%
CCOC(=O)c1ccc(NC(=O)CSc2nc3c(cc2C#N)N2CCC3CC2)cc1 | -3% | 4% | 10%[59 µM] | nt | 1% | 47%
COc1cccc(CCNCc2cccc(C(F)(F)F)c2)c1 | 56µM* | 2.5µM* | 10µM* | -7% | -8% | ?
NC(=S)/N=C/c1c(O)[nH]c(=O)[nH]c1=O | -12% | -26% | 79µM* | -18% | -6% | 12%
CC1CCCC(C)N1C(=O)CSc1nnc(NC(=O)c2cccs2)s1 (stereo unspecified) | -6% | -5%[57.1 µM] | 50µM* | 8% | 4% | 38%
COP(=S)(OC)Oc1ccc([N+](=O)[O-])cc1 | nt | nt | nt | -3% | -10%[56.1 µM] | nt
CCN(CC)C(=O)c1ccc2c(c1)C1C(Cl)C(Sc3ccccc3[N+](=O)[O-])CC1C(C(=O)O)N2 (stereo unspecified) | 20µM* | ? | 7.9µM* | 45µM* | 3% | 11µM*
CON(C)C(=O)Nc1ccc(Br)cc1 | nt | nt | nt | 8% | 23% | nt
Cn1c(NN=O)nc2ccccc21 | ? | ? | 8.9µM* | 40µM* | 0% | -2%
COc1ccc(/C=C2/C(=O)NC(=O)N(c3ccc(C)c(C)c3)C2=O)cc1CN1C(=O)c2ccccc2C1=O | 50µM* | 50µM* | 11µM* | 40µM* | -2% | -11%
COC(=O)C1=C(c2ccc(OCc3ccccc3)cc2)C[C@@H]2CC[C@H]1N2C(=O)NCc1ccc(OC)c(OC)c1 | 7% | -36% | 19%[0.501 µM] | nt | 2% | 7%
O=C(COc1ccc2ccccc2c1)N1CCN(C2CCN(Cc3ccccc3)CC2)CC1 | -4% | -24% | -48% | 0% | -1% | -3%
CC(C)OP(=O)(OC(C)C)C(Nc1ccc([N+](=O)[O-])cc1)c1cccc([N+](=O)[O-])c1 (stereo unspecified) | -28% | ? | -49% | 4% | 6% | 9%
SMILES | BAZ2B block | JMJD2A Tudor inh | G9a block | Sfp inh | TDP1 inh | HP1b chromo inh
O=C(CSc1ccc(-c2ccco2)nn1)Nc1ccccc1 | -15% | -25% | 20µM* | 32µM* | 3% | 2%
Cc1ccc(OP2(=O)Nc3cc(C)c(C)cc3S2)cc1 (stereo unspecified) | nt | 1.3µM* | nt | nt | nt | -7%[57 µM]
CCCN1[C@H](C(=O)OC)C[C@@H]2CC[C@@H](O)C[C@@H]21 | nt | nt | nt | 19% | 3% | nt
C/C(=C/C=C/[C@@H](C)C(=O)O)[C@H]1CN[C@H](C(=O)O)[C@H]1CC(=O)O | -2% | 56µM* | ? | -11% | 3% | 21%
O=C(CNC1CCCCC1)N1CCC2(CC1)OCCO2 | ? | 3.2µM* | 35µM* | -6% | -5% | ?
CC(C)COP(=O)(c1ccc(N(C)C)cc1)C(Nc1ccccc1)c1ccccc1 (stereo unspecified) | ? | -35%[57.1 µM] | ? | -6% | 8% | 48%
COCCCn1c(N)c(C(=O)NCc2ccco2)c2nc3ccccc3nc21 | -34% | 45% | nt | 22µM* | nt | 101%
COC[C@H]1OC(=O)c2coc3c2[C@@]1(C)C1=C(C3=O)C2CCC(=O)[C@@]2(C)C[C@H]1OC(C)=O (stereo partly specified) | nt | nt | 28µM*! | ? | 12%[56.1 µM] | nt
CCC(=NC(C)c1ccccc1)c1c(O)[nH]c(=O)[nH]c1=O (stereo unspecified) | 6% | 18%[57.1 µM] | nt | 0% | nt | 55%
O=C1NC(=O)C(=CCc2ccccc2)C(=O)N1 | nt | -8% | nt | nt | nt | 62%
O=c1[nH]c(=O)n(-c2ccccc2F)c(O)c1/C=C1\C=Nc2ccccc21 | ? | -25% | ? | 35µM* | nt | 13%
COCCNC(=O)c1c(N)n(Cc2ccco2)c2nc3ccccc3nc12 | -2% | 25% | 3% | -26% | -10% | 71%
COc1ccccc1N=Nc1ccc(N)c(C)c1 | 35µM* | 45µM* | 24%[2.33 µM] | 1% | nt | ?
